Reference: PubChem BioAssay AID1159580 (chemical genetic matrix, 2015)
In all, about 5,500 compounds went through this assay and about 2,000 (36%) were called active. Another 18% or so got no clear call; they are omitted. Rule as the data show it: active = normalized growth mostly below about 0.91 (no sharp cut-off); inconclusive = no clear call, values can overlap the other calls; inactive = mostly above about 0.92. Some of the results follow.

Assay: chemical genetic growth profiling, strain panel (AID 1159580);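 also: tested at 20 µM; growth read once vehicle control cultures reached saturation at 30 °C; 1 = growth at the plate median or of vehicle wells; lower values mean less growth of the strain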
Conditions: growth OD

Measured: normalized growth

C=C1C(=O)O[C@@H]2C[C@@]3(C)CCC[C@H](C)C3=C[C@H]12
active: S. cerevisiae deletion strains, locus YKL085W, strain MDH1 (second series), stronger effect = lower value 0.909 | S. cerevisiae deletion strains, locus YKL085W, strain MDH1, stronger effect = lower value 0.909 | S. cerevisiae deletion strains, locus YKL160W, strain elf1, stronger effect = lower value 0.78 | S. cerevisiae deletion strains, locus YKR001C, strain vps1, stronger effect = lower value 0.496 | S. cerevisiae deletion strains, locus YKR026C, strain gcn3, stronger effect = lower value 0.893 | S. cerevisiae deletion strains, locus YKR091W, strain srl3, stronger effect = lower value 0.913 | S. cerevisiae deletion strains, locus YLL001W, strain dnm1, stronger effect = lower value 0.842 | S. cerevisiae deletion strains, locus YLL026W, stronger effect = lower value 0.869 | S. cerevisiae deletion strains, locus YLL041C, strain sdh2, stronger effect = lower value 0.888 | S. cerevisiae deletion strains, locus YLR027C, strain aat2, stronger effect = lower value 0.827 | S. cerevisiae deletion strains, locus YLR039C, strain RIC1, stronger effect = lower value 0.221 | S. cerevisiae deletion strains, locus YLR221C, strain rsa3, stronger effect = lower value 0.751 | S. cerevisiae deletion strains, locus YLR258W, strain gsy2, stronger effect = lower value 0.819 | S. cerevisiae deletion strains, locus YLR262C, strain YPT6 (second series), stronger effect = lower value 0.259 | S. cerevisiae deletion strains, locus YLR262C, strain YPT6, stronger effect = lower value 0.268 | S. cerevisiae deletion strains, locus YLR268W, strain sec22, stronger effect = lower value 0.668 | S. cerevisiae deletion strains, locus YLR320W, strain mms22, stronger effect = lower value 0.597 | S. cerevisiae deletion strains, locus YLR330W, strain CHS5, stronger effect = lower value 0.848 | S. cerevisiae deletion strains, locus YLR342W, strain FKS1, stronger effect = lower value 0.885 | S. cerevisiae deletion strains, locus YLR357W, strain rsc2, stronger effect = lower value 0.662 | S. cerevisiae deletion strains, locus YLR370C, strain arc18, stronger effect = lower value 0.899 | S. cerevisiae deletion strains, locus YLR371W, strain rom2, stronger effect = lower value 0.646 | S. cerevisiae deletion strains, locus YLR384C, strain iki3, stronger effect = lower value 0.87 | S. cerevisiae deletion strains, locus YLR418C, strain cdc73, stronger effect = lower value 0.31 | S. cerevisiae deletion strains, locus YML016C, strain PPZ1, stronger effect = lower value 0.85 | S. cerevisiae deletion strains, locus YML120C, strain ndi1, stronger effect = lower value 0.818 | S. cerevisiae deletion strains, locus YML124C, strain tub3, stronger effect = lower value 0.896 | S. cerevisiae deletion strains, locus YMR058W, strain fet3, stronger effect = lower value 0.8 | S. cerevisiae deletion strains, locus YMR125W, strain sto1, stronger effect = lower value 0.669 | S. cerevisiae deletion strains, locus YMR129W, stronger effect = lower value 0.847 | S. cerevisiae deletion strains, locus YMR205C, strain PFK2, stronger effect = lower value 0.653 | S. cerevisiae deletion strains, locus YMR223W, strain ubp8, stronger effect = lower value 0.815 | S. cerevisiae deletion strains, locus YMR231W, strain pep5, stronger effect = lower value 0.859 | S. cerevisiae deletion strains, locus YNL071W, strain lat1, stronger effect = lower value 0.377 | S. cerevisiae deletion strains, locus YNL153C, strain GIM3, stronger effect = lower value 0.868 | S. cerevisiae deletion strains, locus YNL209W, strain ssb2, stronger effect = lower value 0.902 | S. cerevisiae deletion strains, locus YNL233W, strain BNI4, stronger effect = lower value 0.828 | S. cerevisiae deletion strains, locus YNL248C, strain rpa49, stronger effect = lower value 0.617 | S. cerevisiae deletion strains, locus YNL271C, strain bni1, stronger effect = lower value 0.855 | S. cerevisiae deletion strains, locus YNL307C, strain MCK1, stronger effect = lower value 0.737 | S. cerevisiae deletion strains, locus YNL322C, strain KRE1 (second series), stronger effect = lower value 0.902 | S. cerevisiae deletion strains, locus YNR049C, strain mso1, stronger effect = lower value 0.903 | S. cerevisiae deletion strains, locus YNR052C, strain pop2, stronger effect = lower value 0.875 | S. cerevisiae deletion strains, locus YOL147C, strain pex11, stronger effect = lower value 0.921 | S. cerevisiae deletion strains, locus YOR001W, strain rrp6, stronger effect = lower value 0.807 | S. cerevisiae deletion strains, locus YOR069W, strain VPS5, stronger effect = lower value 0.915 | S. cerevisiae deletion strains, locus YOR070C, strain gyp1, stronger effect = lower value 0.856 | S. cerevisiae deletion strains, locus YOR080W, strain dia2, stronger effect = lower value 0.908 | S. cerevisiae deletion strains, locus YOR083W, strain WHI5, stronger effect = lower value 0.82 | S. cerevisiae deletion strains, locus YOR106W, strain vam3, stronger effect = lower value 0.752 | S. cerevisiae deletion strains, locus YOR144C, strain elg1, stronger effect = lower value 0.927 | S. cerevisiae deletion strains, locus YOR184W, strain ser1, stronger effect = lower value 0.577 | S. cerevisiae deletion strains, locus YOR265W, strain rbl2, stronger effect = lower value 0.883 | S. cerevisiae deletion strains, locus YOR270C, strain vph1, stronger effect = lower value 0.583 | S. cerevisiae deletion strains, locus YOR290C, strain snf2, stronger effect = lower value 0.785 | S. cerevisiae deletion strains, locus YPL051W, strain arl3, stronger effect = lower value 0.73 | S. cerevisiae deletion strains, locus YPL055C, strain LGE1, stronger effect = lower value 0.722 | S. cerevisiae deletion strains, locus YPL078C, strain atp4, stronger effect = lower value 0.791 | S. cerevisiae deletion strains, locus YPL106C, strain sse1, stronger effect = lower value 0.521 | S. cerevisiae deletion strains, locus YPL240C, strain hsp82, stronger effect = lower value 0.825 | S. cerevisiae deletion strains, locus YPR119W, strain clb2, stronger effect = lower value 0.907 | S. cerevisiae deletion strains, locus YPR163C, strain tif3, stronger effect = lower value 0.749 | S. cerevisiae deletion strains, locus YPR167C, strain met16, stronger effect = lower value 0.899 | S. cerevisiae strains, strain wild type, stronger effect = lower value 0.882
inactive: S. cerevisiae deletion strains, locus YJR043C, strain POL32, stronger effect = lower value 0.88 | S. cerevisiae deletion strains, locus YJR066W, strain TOR1, stronger effect = lower value 0.939 | S. cerevisiae deletion strains, locus YKL009W, strain mrt4, stronger effect = lower value 1.01 | S. cerevisiae deletion strains, locus YKL068W, stronger effect = lower value 0.946 | S. cerevisiae deletion strains, locus YKL190W, strain CNB1, stronger effect = lower value 0.934 | S. cerevisiae deletion strains, locus YLR058C, strain SHM2, stronger effect = lower value 0.898 | S. cerevisiae deletion strains, locus YLR102C, strain apc9, stronger effect = lower value 0.942 | S. cerevisiae deletion strains, locus YLR113W, strain HOG1, stronger effect = lower value 0.991 | S. cerevisiae deletion strains, locus YLR342W, strain FKS1 (second series), stronger effect = lower value 0.864 | S. cerevisiae deletion strains, locus YML032C, strain rad52, stronger effect = lower value 0.923 | S. cerevisiae deletion strains, locus YMR078C, strain ctf18, stronger effect = lower value 0.915 | S. cerevisiae deletion strains, locus YMR307W, strain GAS1, stronger effect = lower value 0.654 | S. cerevisiae deletion strains, locus YNL067W, strain RPL9B, stronger effect = lower value 0.896 | S. cerevisiae deletion strains, locus YNL183C, strain NPR1, stronger effect = lower value 0.959 | S. cerevisiae deletion strains, locus YNL250W, strain rad50, stronger effect = lower value 0.949 | S. cerevisiae deletion strains, locus YNL298W, strain CLA4, stronger effect = lower value 0.943 | S. cerevisiae deletion strains, locus YOL006C, strain TOP1, stronger effect = lower value 0.598 | S. cerevisiae deletion strains, locus YOL012C, strain htz1 0.342 | S. cerevisiae deletion strains, locus YOR061W, strain CKA2, stronger effect = lower value 0.925 | S. cerevisiae deletion strains, locus YOR136W, strain idh2, stronger effect = lower value 0.942 | S. cerevisiae deletion strains, locus YOR231W, strain MKK1, stronger effect = lower value 1.01 | S. cerevisiae deletion strains, locus YOR316C, strain cot1, stronger effect = lower value 0.939 | S. cerevisiae deletion strains, locus YPL256C, strain CLN2, stronger effect = lower value 0.949 | S. cerevisiae deletion strains, locus YPR141C, strain kar3, stronger effect = lower value 0.926 | S. cerevisiae deletion strains, strain wtn01, stronger effect = lower value 0.909
